Structures are written as SMILES. Compounds without any hit were thinned out: in the full panel of roughly 79,000, 15% have a hit. The source made the active and inactive calls. Rule as the data show it: active = growth inhibition above about 70%; inactive = the rest.

The first assay in a line: NCI Yeast Anticancer Drug Screen. Data for the cln2 rad14 strain (AID 165).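 Also: 0% = growth equal to vehicle treated cultures.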 As to conditions: S. cerevisiae cln2 rad14 strain, at 50.0 µM, stronger effect = higher value. In outline: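 Growth inhibition, relative to vehicle-treated controls, is the read-out. The test organism is a yeast strain with defined genetic alterations, cln2 rad14.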
Turning to `C(=C(/C=C/C(=C/c1ccccc1)c1ccccc1)c1ccccc1)\c1ccccc1`, the growth inhibition is -59% (inactive).

On to `CC1(S)CCC2CC1C2(C)C` (stereo not given), for which the growth inhibition was 4.95% (inactive).

On to `N#CCCN(CCC#N)c1ccc(C(=O)NN)cc1`, for which the growth inhibition is 25.2% (inactive).

As to `OCC1NC(CO)C(O)C1O` (stereo not given), the growth inhibition is 1.05% (inactive).

Take `COc1ccc(OC)c(NC(=O)Nc2nccs2)c1`: the growth inhibition is -5.25% (inactive).

As for `N=c1c2ccccc2nc2oc3ccc(Cl)cc3n12`, the growth inhibition was -0.45% (inactive).

Consider `COc1ccc(N)c(OC)c1`, for which the growth inhibition is 12.9% (inactive).

Regarding `O=C(CC(O)(C(F)(F)F)C(F)(F)F)c1ccc(Cl)c([N+](=O)[O-])c1`, the growth inhibition is 96.6% (active).

Take `CCCc1cc(=O)oc2c3c(c4c(c12)OC(C)(C)C=C4)O[C@H](C)[C@@H](C)C3O` (stereo not given in full): the growth inhibition was -1.5% (inactive).

For the compound `CSc1nc(N)c(NS(=O)(=O)c2ccc(NC(C)=O)cc2)c(=O)[nH]1`, the growth inhibition is -12.7% (inactive).

Regarding `O=C(Nc1ccc([N+](=O)[O-])cc1Cl)c1ccc(C(=O)Nc2ccc([N+](=O)[O-])cc2Cl)cc1`, the growth inhibition is 31.3% (inactive).

For `O=c1oc2ccc(Cl)cc2n1CN1CCOCC1`, the growth inhibition is 12.8% (inactive).

For the compound `C[N+](C)(CCCN1C(=O)c2cccc3c(Br)ccc(c23)C1=O)Cc1ccc(Cl)c(Cl)c1`, the growth inhibition was 95.8% (active).

With `CCCN(CCC)C1=Nc2ccccc2-n2cnnc2C1`, the growth inhibition was 3.1% (inactive).

Regarding `C1CCC(NCSC2=NCCS2)CC1`, the growth inhibition was -29.8% (inactive).

`N#CCN(CCc1ccccc1)CCc1ccccc1`: the growth inhibition was -17.6% (inactive).

For the compound `O=S1(=O)CC2C3CC(Oc4ccccc4)C(C3)C2C1` (stereo not given), the growth inhibition is -20.9% (inactive).

In the case of `CC(CO)(CO)N1C(=O)c2cccc3cc([N+](=O)[O-])cc(c23)C1=O`, the growth inhibition is 31.1% (inactive).

With `Cc1cc2nc3c(=O)[nH]c(=O)nc-3n(CCN(CCO)CCO)c2cc1Cl`, the growth inhibition was 14.8% (inactive).

For `NC(=S)SC1=NNC2(C(=O)N1)c1ccccc1-c1ccccc12`, the growth inhibition is -6.7% (inactive).

Take `CC(=O)OC[C@@]12CC[C@H]3C(C)(C)CCC[C@]3(C)[C@H]1C[C@@H](C1=CC(=O)O[C@H]1O)O2`: the growth inhibition was 91.5% (active).

Turning to `O=C(NC(C(=O)O)c1ccccc1)c1ccc([N+](=O)[O-])cc1` (stereo not given), the growth inhibition is -0.6% (inactive).

Turning to `CSc1nsc(SC)c1C(N)=O`, the growth inhibition was 12.5% (inactive).

On to `O=C(NC1C=Nc2ccc([N+](=O)[O-])cc2NC1=O)c1ccc(Cl)cc1` (stereo not given), for which the growth inhibition was -18% (inactive).

On to `COc1ccc2c(c1)CCCN2S(=O)(=O)c1ccccc1[N+](=O)[O-]`, for which the growth inhibition was -7.65% (inactive).

With `COc1ccc(/C=C(\C(C)=O)C(=O)Nc2ccccc2)cc1`, the growth inhibition was 39.1% (inactive).

For `CC(=O)NC(Cc1ccccc1)c1ccccc1` (stereo not given), the growth inhibition was 12.8% (inactive).

For the compound `N=c1ccc2nc(N)nn(O)c-2c1`, the growth inhibition is -3.4% (inactive).

For `C[n+]1ccccc1C(O)C(O)c1cccc[n+]1C` (stereo not given), the growth inhibition is 23.4% (inactive).

Regarding `Oc1ccccc1-n1nc2ccc3nonc3c2n1`, the growth inhibition is -35.9% (inactive).

For the compound `Cc1ccccc1C(=O)NNC(=O)c1ccc2ccccc2c1`, the growth inhibition was 9.35% (inactive).

Turning to `O=C(O)c1oc2cccc3c2c1CCC3`, the growth inhibition was -10.3% (inactive).

As for `CCOC(=O)NCC1(c2ccccc2)CCN(Cc2ccccc2)CC1`, the growth inhibition was 1.35% (inactive).

Regarding `NC(=O)c1ccccc1NC(=O)CCCOc1ccccc1`, the growth inhibition is -5.8% (inactive).

Turning to `CCOC(=O)C(C)C(=O)C(C)C` (stereo not given), the growth inhibition was -11.8% (inactive).

As to `O=c1c2cnc3c4cccnc4ccc3c2[nH]n1-c1ccccc1`, the growth inhibition was -15.4% (inactive).

Consider `Cc1ccc(Sc2cccc3c2C(=O)c2c(Sc4ccc(C)cc4)cccc2C3=O)cc1`, for which the growth inhibition was -12.4% (inactive).

Consider `CCOC(=O)CNCc1cccc(Cl)c1`, for which the growth inhibition was -0.8% (inactive).

For `CC1(C)CC(=O)C2=C(C1)NC(=S)C(C#N)C2c1ccccc1` (stereo not given), the growth inhibition is 9.55% (inactive).

On to `O=COC1CCCCCC1`, for which the growth inhibition was 7.9% (inactive).

Another assay is described as follows: NCI Yeast Anticancer Drug Screen. Data for the bub3 strain (AID 167). To be noted: S. cerevisiae bub3 mutant strain, at 50.0 µM, stronger effect = higher value. In short, it runs like this:
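Whole-cell yeast assay. The mutant strain was incubated with compounds, and growth inhibition was determined by comparison with vehicle-treated cells.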
Take `C(=C(/C=C/C(=C/c1ccccc1)c1ccccc1)c1ccccc1)\c1ccccc1`: the growth inhibition was 0.65% (inactive).

On to `CC1(S)CCC2CC1C2(C)C` (stereo not given), for which the growth inhibition is -27.4% (inactive).

As to `N#CCCN(CCC#N)c1ccc(C(=O)NN)cc1`, the growth inhibition was -8.8% (inactive).

As to `OCC1NC(CO)C(O)C1O` (stereo not given), the growth inhibition is 9.2% (inactive).

Take `COc1ccc(OC)c(NC(=O)Nc2nccs2)c1`: the growth inhibition is 36.6% (inactive).

As to `N=c1c2ccccc2nc2oc3ccc(Cl)cc3n12`, the growth inhibition was 15.6% (inactive).

With `COc1ccc(N)c(OC)c1`, the growth inhibition is -39.6% (inactive).

Take `O=C(CC(O)(C(F)(F)F)C(F)(F)F)c1ccc(Cl)c([N+](=O)[O-])c1`: the growth inhibition was 97.7% (active).

In the case of `CCCc1cc(=O)oc2c3c(c4c(c12)OC(C)(C)C=C4)O[C@H](C)[C@@H](C)C3O` (stereo not given in full), the growth inhibition is 11.3% (inactive).

Take `CSc1nc(N)c(NS(=O)(=O)c2ccc(NC(C)=O)cc2)c(=O)[nH]1`: the growth inhibition was 2.45% (inactive).

Regarding `O=C(Nc1ccc([N+](=O)[O-])cc1Cl)c1ccc(C(=O)Nc2ccc([N+](=O)[O-])cc2Cl)cc1`, the growth inhibition is 1.95% (inactive).

On to `O=c1oc2ccc(Cl)cc2n1CN1CCOCC1`, for which the growth inhibition is -34.2% (inactive).

On to `C[N+](C)(CCCN1C(=O)c2cccc3c(Br)ccc(c23)C1=O)Cc1ccc(Cl)c(Cl)c1`, for which the growth inhibition is 95.7% (active).

`CCCN(CCC)C1=Nc2ccccc2-n2cnnc2C1`: the growth inhibition was -2.25% (inactive).

Regarding `C1CCC(NCSC2=NCCS2)CC1`, the growth inhibition was 7.95% (inactive).

Take `N#CCN(CCc1ccccc1)CCc1ccccc1`: the growth inhibition is -0.35% (inactive).

For `O=S1(=O)CC2C3CC(Oc4ccccc4)C(C3)C2C1` (stereo not given), the growth inhibition is -26.6% (inactive).

Consider `CC(CO)(CO)N1C(=O)c2cccc3cc([N+](=O)[O-])cc(c23)C1=O`, for which the growth inhibition is 35.2% (inactive).

Regarding `Cc1cc2nc3c(=O)[nH]c(=O)nc-3n(CCN(CCO)CCO)c2cc1Cl`, the growth inhibition is 1.55% (inactive).

As for `NC(=S)SC1=NNC2(C(=O)N1)c1ccccc1-c1ccccc12`, the growth inhibition is 5.7% (inactive).

On to `CC(=O)OC[C@@]12CC[C@H]3C(C)(C)CCC[C@]3(C)[C@H]1C[C@@H](C1=CC(=O)O[C@H]1O)O2`, for which the growth inhibition is 89.4% (active).

On to `O=C(NC(C(=O)O)c1ccccc1)c1ccc([N+](=O)[O-])cc1` (stereo not given), for which the growth inhibition is 31.6% (inactive).

As to `CSc1nsc(SC)c1C(N)=O`, the growth inhibition is 16.2% (inactive).

`O=C(NC1C=Nc2ccc([N+](=O)[O-])cc2NC1=O)c1ccc(Cl)cc1` (stereo not given): the growth inhibition is -1.85% (inactive).

In the case of `COc1ccc2c(c1)CCCN2S(=O)(=O)c1ccccc1[N+](=O)[O-]`, the growth inhibition is 39.2% (inactive).

As for `COc1ccc(/C=C(\C(C)=O)C(=O)Nc2ccccc2)cc1`, the growth inhibition was 6.2% (inactive).

Regarding `CC(=O)NC(Cc1ccccc1)c1ccccc1` (stereo not given), the growth inhibition is 21.6% (inactive).

As to `N=c1ccc2nc(N)nn(O)c-2c1`, the growth inhibition was -37.3% (inactive).

In the case of `C[n+]1ccccc1C(O)C(O)c1cccc[n+]1C` (stereo not given), the growth inhibition was -8.45% (inactive).

Take `Oc1ccccc1-n1nc2ccc3nonc3c2n1`: the growth inhibition is -1% (inactive).

Consider `Cc1ccccc1C(=O)NNC(=O)c1ccc2ccccc2c1`, for which the growth inhibition was -13.2% (inactive).

Regarding `O=C(O)c1oc2cccc3c2c1CCC3`, the growth inhibition was -1.35% (inactive).

As for `CCOC(=O)NCC1(c2ccccc2)CCN(Cc2ccccc2)CC1`, the growth inhibition is -14.9% (inactive).

Consider `NC(=O)c1ccccc1NC(=O)CCCOc1ccccc1`, for which the growth inhibition was -14.3% (inactive).

With `CCOC(=O)C(C)C(=O)C(C)C` (stereo not given), the growth inhibition was 13.7% (inactive).

With `O=c1c2cnc3c4cccnc4ccc3c2[nH]n1-c1ccccc1`, the growth inhibition was -9.85% (inactive).

On to `Cc1ccc(Sc2cccc3c2C(=O)c2c(Sc4ccc(C)cc4)cccc2C3=O)cc1`, for which the growth inhibition was -2.7% (inactive).

`CCOC(=O)CNCc1cccc(Cl)c1`: the growth inhibition was 28.1% (inactive).

In the case of `CC1(C)CC(=O)C2=C(C1)NC(=S)C(C#N)C2c1ccccc1` (stereo not given), the growth inhibition is 21.1% (inactive).

With `O=COC1CCCCCC1`, the growth inhibition was -5.9% (inactive).

Source of the values: PubChem BioAssay (NCI).
